Shown are actives, neighbours in structure and some others; about 19% of the full set was active somewhere.
Marburg entry inh – qHTS for inhibitors of binding or entry into cells for Marburg Virus; Marburg virus pseudotyped entry inhibition, cell reporter; Potency, µM (series often up to 37.8 µM), inactives show top-dose activity change, negative = inhibition, hits mostly inhibitors; 300,000 tested, 1.8% active; calls by dose curve; tested in HEK293 cells; further: potency means the concentration at half of the fitted maximal effect; on the % scale 0 is the no-effect control and ±100 the full control effect
Pf growth 96h – Primary qHTS for delayed death inhibitors of the malarial parasite plastid, 96 hour incubation; P. falciparum luciferase reporter growth, 96 h; Potency, µM (highest dose often 28.7 µM), without a hit: at the top dose activity change, negative = inhibition, hits mostly inhibitors; 320,000 tested, 6.9% active; further: potency means the concentration at half of the fitted maximal effect; on the % scale 0 is the no-effect control and ±100 the full control effect
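P. falciparum expressing integrated firefly luciferase, in erythrocytes at 2% hematocrit, 0.05% parasitemia, incubated with compounds 96 h at 37 C, 5% CO2. Growth inhibition read as loss of luminescence; two-generation exposure targets delayed-death apicoplast inhibitors.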
CHX counter-1 – Cycloheximide Counterscreen for Small Molecule Inhibitors of Shiga Toxin; cell reporter, cycloheximide protein synthesis inhibition counterscreen; max response, %; 300,000 tested, 12% active; in the data active means max response mostly above about 13%, no sharp cut-off; inactive means mostly below about 14%; further: read at 38.3 µM for the half of the compounds with a filed dose; 0% is about no effect
Shiga inhibitor – A qHTS for Small Molecule Inhibitors of Shiga Toxin; Vero cells, Shiga toxin protein synthesis inhibition reporter; inhibition, % at 38.7 µM; 290,000 tested, 9.2% active; in the data active means inhibition mostly above about 28%, no sharp cut-off; inactive means mostly below about 43%; further: 0% is about no effect
Lassa entry inh – qHTS for Inhibitors of binding or entry into cells for Lassa Virus. Lassa virus pseudotype entry inhibition, cell reporter. Potency, µM (doses to about 37.9 µM), for the others: top-dose activity change, negative = inhibition, usual class: inhibitors. 300,000 tested, 1.2% active. AID 540256, 2011; calls by dose curve; tested in HEK293 cells; further: potency means the concentration at half of the fitted maximal effect; on the % scale 0 is the no-effect control and ±100 the full control effect; nearly all actives have a fitted effect of over 50% in size
Pf growth 48h – Primary qHTS for delayed death inhibitors of the malarial parasite plastid, 48 hour incubation; AID 504832, 2011; 310,000 tested, 5.9% active; P. falciparum luciferase growth in erythrocytes, 48 h; Potency, µM (top dose mostly 28.7 µM), without a hit: top-dose activity change, negative = inhibition, actives largely listed as inhibitors; further: potency means the concentration at half of the fitted maximal effect; on the % scale 0 is the no-effect control and ±100 the full control effect
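Growth was read as firefly luciferase luminescence after a 48 h, 37 C, 5% CO2 exposure of compounds to reporter-bearing P. falciparum cultures (0.1% parasitemia, 2% hematocrit final) in Albumax-supplemented RPMI 1640.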
CHX counter-2 – Cycloheximide Counterscreen for Small Molecule Inhibitors of Shiga Toxin (Confirmatory). shares compounds with Shiga inhibitor. Cycloheximide counterscreen, protein synthesis reporter, Shiga toxin assay. Potency, µM (doses to about 38.3 µM), for the others: at the highest dose activity (activation), actives largely listed as activators. 510 tested, 3% active. AID 2318, 2010; calls by dose curve; further: potency means the concentration at half of the fitted maximal effect; 0% is about no effect
The depositor's hits bear a star; ? = inconclusive; . = no result given; + = active, no number; [ ] = dose if it differs, or a comment. Unless noted, the call rests on the fitted dose curve; in most records, active means well fitted inhibition curve with a large enough effect; inconclusive means small, poorly fitted or top-dose-only effect, or another doubt; inactive means no such curve, though single readings can be large or run the other way.

SMILES	Marburg entry inh	Pf growth 96h	CHX counter-1	Shiga inhibitor	Lassa entry inh	Pf growth 48h	CHX counter-2
CCn1cc(C(=O)NCc2ccccc2Cl)cn1	-0.2%	-22.1%	8.5	+	?	18.3%	0.2%
O=C(c1cccnc1)c1cc2ccccc2[nH]1	10.5%	2.5%	2.7	+	-2.0%	22.9%	5.5%
CCOC(=O)c1cnn(-c2sc(C(=O)OCC)c(C)c2C(=O)OCC)c1N	2.8%	.	.	.	3.3%	.	.
Cc1nc(CN(C)Cc2nc(Cc3cccc(F)c3)no2)cs1	1.4%[46.1 µM]	38.3%	1.8	12.9	9.9%[46.1 µM]	0.0%	.
O=C(O)/C=C\C(=O)Nc1ccc(N2CCN(c3ccc(F)cc3)CC2)cc1	17.5%[46.1 µM]	?	1.1	19.1	-24.9%[46.1 µM]	?	.
CCC(=O)N1CCc2cc(S(=O)(=O)NC(C(=O)N3CCN(c4ccc(F)cc4)CC3)C(C)C)ccc21 (stereo unspecified)	.	-1.8%	-3.3	16.7*	.	?	-3.3%
CCn1c(SCC(=O)O)nnc1-c1ccc2[nH]c(C)c(C)c2c1	3.4%	-5.1%	14.2	26.7*	-10.6%	22.5%	5.3%
O=C(Nc1ccc2oc(-c3ccccc3)nc2c1)c1ccc2c(c1)OCCO2	?	100.7%	14.7	42.9*	-2.1%	8.4%	?
O=C(Nc1ccc(F)cc1)Nc1ccc2snnc2c1	?	.	.	.	-26.4%[46.1 µM]	.	.
O=C(C1=C[C@@H](c2ccccc2)C[C@@H](OCc2ccc(CO)cc2)O1)N1CCOCC1	.	67.1%	8.5	-13.8	.	38.3%	.
CC(=O)Nc1ccc(NC(=O)COC(=O)c2c3c(nc4ccccc24)CCN(Cc2ccccc2)C3)cc1	?	5.86µM*	0.7	22.0*	?	10.4µM*	-3.5%
COc1cc(CN2CCN(CC#Cc3ccccc3)CC2CCO)cc(OC)c1 (stereo unspecified)	.	?	7.6	20.5*	.	-14.7%	-0.9%
Cc1cc(NC(=O)c2cc(F)c(F)cc2Cl)no1	?	-4.7%	-1.2	34.5*	-5.5%	30.3%	5.8%
CCCCc1ccc(NS(=O)(=O)N(C)C)cc1	?	10.4µM*	1.5	71.9*	-8.8%	23.8%	2.5%
COC(=O)Cc1[nH]c(Cl)nc1C(N)=O	1.6%[46.1 µM]	0.8%	-1.6	-11.7	3.8%	0.0%	.
CC1(C)OC(=O)C(=NNc2ccccc2)C(=O)O1	?	-22.8%	8.4	35.8*	8.8%	20.8%	2.1%
CN1CC(c2ccccn2)C2(SC(=S)N(Cc3ccccc3)C2=O)C12C(=O)Nc1ccccc12 (stereo unspecified)	?	?	0.9	70.8*	32.2%[14.3 µM]	?	-5.5%
CCOC(=O)C1(CCCc2ccccc2)CCN(C(=O)CCn2cncn2)CC1	?	76.8%	7.8	39.3*	9.7%	8.8%	2.6%
COC(=O)[C@@]1(Cc2ccc(F)cc2)[C@H]2c3cc(C(=O)N4CCCC4)n(CCc4ccc(O)c(O)c4)c3C[C@H]2CN1C(=O)c1ccccc1	?	5.86µM*	6.9	52.5*	9.6%	?	0.7%
CCc1ccccc1NC(=O)CN1CCN(C(=O)c2cccc(-n3cnnn3)c2)CC1	.	?	.	.	.	-7.6%	.
CN1CCN(C(=O)c2ccc(C3SCC(=O)N3Cc3ccco3)cc2)CC1 (stereo unspecified)	-29.3%[46.1 µM]	5.3%	-4.5	-13.9	-7.8%	-5.6%	.
CCOC(=O)c1c(N2C(=O)Nc3ccccc3N2O)sc2c1CCCC2	1.4%	?	-3.4	-6.3	-22.1%	-16.0%	.
O=C(NCCC1=CCCCC1)C1CCN(S(=O)(=O)c2cccc3cccnc23)CC1	.	?	8.9	+	.	-14.1%	2.6%
COC(=O)c1scc(-c2ccc(C)cc2)c1S(=O)(=O)Nc1cc(C)ccc1OC	.	.	.	.	-24.0%[46.1 µM]	.	.
O=C(CS(=O)(=O)c1ccc(F)cc1)Nc1nccs1	-0.3%[46.1 µM]	21.5%	.	.	-3.2%	11.9%	.
SMILES	Marburg entry inh	Pf growth 96h	CHX counter-1	Shiga inhibitor	Lassa entry inh	Pf growth 48h	CHX counter-2
NNC(=O)c1ccc(NS(=O)(=O)c2ccc(Br)cc2)cc1	.	30.0%	2.4	28.4*	.	-16.6%	4.4%
COc1ccc(-c2nnc(SCC(=O)Nc3ccc(C(C)=O)cc3)nc2-c2ccc(OC)cc2)cc1	.	.	.	.	16.5%[46.1 µM]	.	.
CC(=O)Nc1ccc(C(=O)N/N=C/C2CC3C=CC2C3)cc1 (stereo unspecified)	.	?	11.7	-2.3	.	17.5%	.
O=c1c2ccccc2nc(SCc2cccc(F)c2)n1Cc1ccco1	-15.6%	7.1%	1.3	56.5*	-3.3%	?	1.9%
CCOc1ccc(CCNC(=O)c2cccc(-n3c(C)nc4cccnc43)c2)cc1	.	.	.	.	-11.1%[46.1 µM]	.	.
CC(C)(C)c1cc(CCC(=O)N2CCC2)cc(C(C)(C)C)c1O	.	24.3%	13.5	14.0*	.	25.6%	4.6%
CCCOc1ccc(-c2nn(-c3ccccc3)cc2C2NC(=O)NC(C)=C2C(=O)OC)cc1 (stereo unspecified)	-13.9%[46.1 µM]	.	.	.	10.4%[46.1 µM]	.	.
Cc1ccc(SCC(=O)NN2C(=O)c3ccccc3C2=O)cc1	1.8%[46.1 µM]	?	3.2	-10.8	0.8%	22.2%	.
C=CCn1c(=S)[nH]c2cc(-c3ccccc3)sc2c1=O	12.2%[46.1 µM]	8.2%	-0.3	38.8*	3.4%[46.1 µM]	31.6%	?
Cc1coc2cc3oc(=O)c4c(c3cc12)CCC4	4.2%	.	-4.9	11.5	.	16.1%	.
CC(C)Oc1ccc(C(=O)NC(Cc2c[nH]c3ccccc23)C(=O)NN)cc1 (stereo unspecified)	.	22.3%	9.2	36.5*	.	16.3%	0.7%
COc1ccc2cc(C(=O)NCc3ccccc3)[nH]c2c1	?	53.0%	12.1	31.3*	12.4%[46.1 µM]	28.0%	?
CCSc1nnnn1-c1ccccc1	4.2%	?	-1.7	-16.3	2.4%	.	.
COc1ccc(-c2noc(C3CCCN(C(=O)c4ccc(C)cc4)C3)n2)cc1 (stereo unspecified)	?	-17.5%	15.5	10.9	?	114.4%	.
N#Cc1c(F)cccc1N1CCC(C#N)CC1	-23.6%	9.2%	-1.4	5.3	0.2%	49.7%	.
Cc1c(C(=O)Nc2ccc(-c3nnc4n3CCCCC4)cc2)oc2ccc(Br)cc12	?	11.4%	-3.6	13.8*	?	25.2%	?
O=C(NCc1ccccc1Cl)c1cnc2ccccc2n1	?	12.2%	-1.2	45.8*	?	-10.4%	6.8%
Cc1cc(C)c2c(n1)SCC(=O)N2CC(=O)Nc1ccc(C)c(C)c1	8.3%[46.1 µM]	17.3%	-1.1	16.2*	17.5%[46.1 µM]	22.3%	0.5%
CCOC(=O)CC1(C)NC(=O)c2c(C)sc(C(=O)OCC)c2N1 (stereo unspecified)	16.0%	27.3%	-4.8	-10.6	-1.6%	0.2%	.
